According to the supplement of paper PMC3334620:
The full ranking holds about 33,000 sequences; the median of “E-score (-0.5 to 0.5)” is about -0.0034, and the highest 2% start at about 0.25. What follows is part of a selection rich in the highest values, with near analogues and random picks from the rest.

The sequences below were run against T1, Yap3 (UniProt P38749) (assay: PBM E-score (8-mer binding enrichment) (E-score (-0.5 to 0.5)); higher = stronger / more preferred TF binding). Details: protein concentration: 100 nM; construct: GST-full length.
T1 sequence: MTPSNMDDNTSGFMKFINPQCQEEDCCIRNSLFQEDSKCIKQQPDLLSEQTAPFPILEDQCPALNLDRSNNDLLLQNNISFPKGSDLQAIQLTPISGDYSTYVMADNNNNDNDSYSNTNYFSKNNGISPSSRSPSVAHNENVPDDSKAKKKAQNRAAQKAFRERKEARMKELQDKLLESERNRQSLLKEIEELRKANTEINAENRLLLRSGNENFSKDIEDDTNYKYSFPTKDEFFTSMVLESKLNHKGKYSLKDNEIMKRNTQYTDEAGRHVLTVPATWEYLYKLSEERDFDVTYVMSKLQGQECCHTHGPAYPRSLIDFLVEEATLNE
Protocol: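 Universal 'all 10-mer' protein binding microarrays (Agilent AMADID 015681) probed with GST-tagged S. cerevisiae TFs (full-length or DBD) made by in vitro transcription/translation (PURExpress), about 100-200 nM. Bound TF was detected with fluorescent anti-GST. Each ungapped 8-mer (which stands for itself and its reverse complement) is scored by the PBM enrichment score (E-score), a modified Wilcoxon-Mann-Whitney statistic from -0.5 to +0.5, computed with the Universal PBM Analysis Suite. Scale: above 0.35 generally sequence-specific binding.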

| Sequence | PBM E-score |
| --- | --- |
| GTGACTAA | 0.262 |
| CGAGCCAC | -0.228 |
| AGTAATGC | 0.13 |
| TATAACCA | 0.269 |
| CAGTGAAC | 0.161 |
| CAAAAATC | 0.051 |
| GTAATAAA | 0.266 |
| ATAAAATA | 0.298 |
| CCAACCGG | -0.193 |
| AGTCACGG | 0.00648 |
| GAATGGAA | 0.131 |
| ACATCGAT | 0.0921 |
| AAGTCCGC | -0.104 |
| AATTTAGT | 0.21 |
| TACAACTA | -0.028 |
| ATATCAGG | -0.0437 |
| CTACGCGC | -0.0286 |
| ATAGGTTA | 0.0929 |
| GAAATGAC | 0.259 |
| AATAAGAG | 0.195 |
| CATATATA | 0.227 |
| CCTCGCTC | 0.0543 |
| GCTAATAA | 0.144 |
| CTACTTCA | -0.0894 |
| ACCAGTTG | 0.0294 |

| Sequence | PBM E-score |
| --- | --- |
| TAACGCTA | 0.023 |
| GGGCCACC | -0.256 |
| AAGGTCAT | -0.047 |
| CTCTCTAA | -0.149 |
| TACATGTA | 0.255 |
| AGCGCGCA | 0.24 |
| CTACGGAA | 0.068 |
| AGTTGTGA | 0.108 |
| ACTAGCGC | 0.0683 |
| CTGTAAGC | -0.0121 |
| GCGGCTCA | 0.0715 |
| GTTAATTA | 0.262 |
| AGCCAGGA | -0.0633 |
| ACGGCAAA | 0.134 |
| ATAATACG | 0.292 |
| CCGCGCGC | 0.0469 |
| ACATTGTG | 0.0748 |
| AGATCGCG | 0.0544 |
| CTGACGTA | 0.0592 |
| AATTACGA | 0.33 |
| ACTAACAC | 0.125 |
| CGTCGCAG | -0.0218 |
| ATCAATTC | -0.0493 |
| ATTACAGG | 0.268 |
| ATGGCCGA | 0.0282 |

| Sequence | PBM E-score |
| --- | --- |
| TTGTACAA | 0.185 |
| CAAGGGTC | -0.0382 |
| CGTAATTA | 0.335 |
| GTACGTAC | 0.0261 |
| ACTAATAA | 0.303 |
| ATTAGTCC | 0.207 |
| GTTCACAA | 0.043 |
| AATGGAAT | 0.275 |
| ACACGTAT | 0.0936 |
| AGTATTAC | 0.26 |
| ATGATCGA | 0.0147 |
| GTTAGTGA | 0.0844 |
| AGTTAGTC | 0.0694 |
| GCGATTTA | 0.0749 |
| ACGTAATA | 0.44 |
| ACAAAACA | 0.202 |
| ACCTAGTA | -0.119 |
| AGCATTCG | -0.106 |
| ATGACTAA | 0.431 |
| GCCAGTCC | -0.343 |
| TAGGCCCA | -0.198 |
| AGAACACG | 0.0921 |
| AACTAATG | 0.23 |
| GTAATTGA | 0.115 |
| TAGTTCCA | 0.14 |

| Sequence | PBM E-score |
| --- | --- |
| AAGTCATC | -0.0947 |
| GGTCCACC | -0.329 |
| GTTAATAA | 0.223 |
| CACAGCAA | 0.103 |
| GTGAACAC | -0.156 |
| ATAATAAA | 0.277 |
| AATATGTG | 0.273 |
| CACCTTCA | 0.014 |
| GGTACTGA | -0.124 |
| GTTAATCA | 0.256 |
| AATGTAAG | 0.307 |
| ACGTCTCT | -0.138 |
| AACGAACA | 0.259 |
| CTTACTAC | 0.211 |
| CTACGTTA | 0.0868 |
| ACAATTCC | 0.0667 |
| CAAGGGGG | -0.226 |
| ATTATTTG | 0.197 |
| AAAATAGA | 0.256 |
| GCTTACGA | 0.219 |
| AGAAATCA | 0.0967 |
| AAAAATAC | 0.14 |
| CTGGTTGA | -0.256 |
| TCAAAGAA | -0.0713 |
| GAAAAATA | 0.114 |

| Sequence | PBM E-score |
| --- | --- |
| GATTATGC | 0.0614 |
| GGTTAGTA | 0.0941 |
| ATCAGAGG | -0.132 |
| AGAATTTG | 0.107 |
| CAACATAA | 0.297 |
| CGATGGCC | -0.0485 |
| CCGCTCGC | -0.178 |
| ATAGTAAA | 0.238 |
| ATATTACA | 0.226 |
| TATCTGCA | 0.0463 |
| CATAAGAA | 0.21 |
| ATCACTCG | 0.0758 |
| TATACTGA | 0.295 |
| ATCACGTC | 0.16 |
| CTCCTATA | -0.191 |
| CTTCATTA | 0.242 |
| AAAATTAA | 0.138 |
| AGAAATTA | 0.202 |
| TTAACGAA | 0.179 |
| GGGTAGCA | -0.108 |
| GTCAGCAC | -0.0445 |
| TCCATGGA | 0.142 |
| GCTGCATA | 0.0463 |
| TAATGAAA | 0.218 |
| ATCACGTG | 0.0436 |

| Sequence | PBM E-score |
| --- | --- |
| ATTTCGAG | 0.141 |
| GCTCTCCA | -0.215 |
| TTAATTAA | 0.0675 |
| CAAATATG | 0.131 |
| CATAATTA | 0.316 |
| GATATAAA | 0.21 |
| ACACATAA | 0.299 |
| ATATGAGA | 0.196 |
| AAAGTGTC | -0.0685 |
| AGAGACGC | 0.0051 |
| ACCCAGAA | 0.158 |
| AACGCGCG | 0.265 |
| ATTGTTTA | 0.0804 |
| ATTTTATC | 0.235 |
| CGGATAGC | 0.052 |
| TCATATGA | 0.317 |
| CATTAGAA | 0.123 |
| ACATAACA | 0.285 |
| CTAATTAA | 0.135 |
| ATTACGGC | 0.241 |
| ATATTACG | 0.412 |
| CGCTACTA | 0.264 |
| AAGAGTAA | 0.0872 |
| ATTTCTAG | 0.083 |
| CGCGTGGA | -0.183 |

| Sequence | PBM E-score |
| --- | --- |
| CTCCTTCC | -0.171 |
| GATTCAAA | 0.0843 |
| ATAAGAAC | 0.289 |
| AATACACC | 0.272 |
| CAGTAATA | 0.307 |
| AGGGAGTC | -0.235 |
| ACAGAAAA | 0.198 |
| GAGCTAAC | 0.0153 |
| GAGAAACA | 0.218 |
| ATTAAAAC | 0.236 |
| AGAGAGCC | -0.201 |
| CTCCCATC | 0.0634 |
| ACGGCAAT | 0.285 |
| AATTAATA | 0.353 |
| CCATCTAG | -0.112 |
| CCGCCACC | -0.155 |
| ATAGGGTG | -0.123 |
| ATTTTCCC | 0.0787 |
| CCAATATA | 0.0353 |
| AACTGCTA | 0.00439 |
| GTATCAAA | 0.187 |
| TAATATCA | 0.275 |
| CCTGACAG | -0.0186 |
| CCCCAACA | -0.111 |
